The record followed here is PubChem BioAssay (NCI).

This is part of a sample that, as a whole, favours compounds with a hit. Of some 83,000 tested, about 20% had one in any assay.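 48-hour exposure, single concentration, 96-well plates; percent growth endpoint where 0 means no net growth. Active: below 10.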 A number with no mark means an inactive call. Activity calls are given as the source filed them.

One assay deals with HS 578T breast. As to the kind of experiment: NCI-60 one-dose screen, 48 h (100 = growth as untreated, 0 = no growth, -100 = all killed). The following applies: 10 µM.
In the case of `N#Cc1c(-c2ccc(F)cc2)nc(SCc2ccc(F)cc2)nc1N1CCOCC1`, the growth was 25.7%.

For `S=c1nc(-c2ccccc2)cc(-c2cc3ccccc3nc2Cl)[nH]1`, the growth was 57.6%.

With `C=C(C)[C@@H]1CC[C@]2(C(=O)OC)CC[C@]3(C)[C@H](CC[C@@H]4[C@@]5(C)CC[C@H](N)C(C)(C)[C@@H]5CC[C@]43C)[C@@H]12`, the growth is -59.3% (active).

Regarding `O=C(c1ccc(O)cc1)C1[C@H](c2ccccc2Br)[C@@H](c2ccccc2)NC12C(=O)Nc1ccc(Cl)cc12` (stereo not given in full), the growth is 5.54% (active).

Take `CC[C@@]1(O)C(=O)OCc2c1cc1n(c2=O)Cc2c-1nc1cc(F)c(C)c3c1c2[C@@H](N)CC3`: the growth is 51.3%.

In a further assay the test system is NCI/ADR-RES ovarian. Described as above. The following applies: 10 µM.
Regarding `CC(=O)Nc1nc(-c2ccc(N3CCN(C)CC3)c(NS(=O)(=O)c3cccc4c(N(C)C)cccc34)c2)cs1`, the growth is 94.8%.

On to `CN1CCN(Cc2ccc(C(=O)Nc3cccc(Nc4ccc5cc(O)ccc5n4)c3)cc2C(F)(F)F)CC1`, for which the growth was 28.6%.

Take `O=C(c1ccc(O)cc1)C1[C@H](c2ccccc2Br)[C@@H](c2ccccc2)NC12C(=O)Nc1ccc(Br)cc12` (stereo not given in full): the growth was 64.9%.

Regarding `Brc1ccc(/C=N/Nc2ncnc3sc4c(c23)CCN(Cc2ccccc2)C4)cc1`, the growth is 68.8%.

Regarding `O=C(c1ccc(O)cc1)C1[C@H](c2ccc(Br)cc2)[C@@H](c2ccccc2)NC12C(=O)Nc1ccccc12` (stereo not given in full), the growth is 22.4%.

In the case of `O=c1[nH][nH]c(Nc2ccccc2)c1N=Nc1ccc(F)cc1`, the growth is 100%.

Consider `Cc1ccc(-c2nc3ccc(C(=O)N=Nc4c(O)[nH]c5ccc(Cl)cc45)cc3[nH]2)cc1`, for which the growth was 54.1%.

Turning to `COc1ccc(C(=O)Nc2ccc(-c3ccc4c(c3)NC(=O)/C4=C\c3ccc[nH]3)cc2)cc1`, the growth is -42.8% (active).

For `CNCc1cccc2c1OCCCCCC[C@@](C)(O)CC1(CC1)S(=O)(=O)c1ccc(cc1)-c1cnc(N)c(n1)C(=O)N2`, the growth is -92.1% (active).

As for `COc1cccc2nc(Nc3ccc(F)c(NC(=O)c4ccc(CN5CCN(C)CC5)c(C(F)(F)F)c4)c3)ccc12`, the growth was -3.12% (active).

Regarding `CCOC(=O)C1NN(c2ccc(S(N)(=O)=O)cc2)c2nc3nc(-c4cccs4)cc(-c4cccs4)c3c(=O)n21` (stereo not given), the growth was 88.6%.

As for `O=C1Nc2cc(Cl)ccc2/C1=C/c1cccc(OCc2ccc(Br)cc2F)c1`, the growth was -35.1% (active).

Take `O=C(c1ccc(Cl)cc1)C1[C@H](c2ccccc2Br)[C@@H](c2ccccc2)NC12C(=O)Nc1ccc(Br)cc12` (stereo not given in full): the growth was -67% (active).

In the case of `O=c1[nH]n(C(=S)N/N=C/c2ccc(F)cc2)c(=O)c2ccccc12`, the growth was 31.1%.

As to `CC1(C)CC[C@]2(C(=O)O)CC[C@]3(C)C(=CC[C@@H]4[C@@]5(C)C/C(=C/c6ccncc6)[C@H](O)C(C)(C)[C@@H]5CC[C@]43C)[C@@H]2C1`, the growth is 32.7%.

As for `CC1(C)CC[C@]23CC[C@]4(C)[C@H](CC[C@@H]5[C@@]6(C)CC[C@H](N)C(C)(C)[C@@H]6CC[C@]54C)[C@H]2[C@H]1OC3=O`, the growth was -69.4% (active).

In the case of `C#CCNC(=O)[C@]12CCC(C)(C)C[C@H]1C1=CC[C@@H]3[C@@](C)(CCC#N)[C@H](C(=C)C)CC[C@@]3(C)[C@]1(C)CC2`, the growth was 62.5%.

Turning to `COC1CC(Cn2cc(COc3ccc4ccc(=O)oc4c3)nn2)C(OCc2ccccc2)C(OCc2ccccc2)C1OCc1ccccc1` (stereo not given), the growth was 94.3%.

`Cc1cccc2cc(-c3cc(-c4ccccc4)nc(=O)[nH]3)c(Cl)nc12`: the growth is 73.5%.

As to `Cc1ccc(CSc2nc(-c3ccc(F)cc3)c(C#N)c(=O)[nH]2)cc1`, the growth was 95.9%.

As to `O=C1Nc2cc(-c3ccc(NC(=O)c4cccc([N+](=O)[O-])c4)cc3)ccc2/C1=C/c1ccc[nH]1`, the growth is 89.5%.

As to `C=C(C)[C@@H]1CC[C@]2(COP(=O)(OCC)OCC)CC[C@]3(C)[C@H](CC[C@@H]4[C@@](C)(CCCN)[C@H](C(=C)C)CC[C@]43C)[C@@H]12`, the growth is 18.9%.

As for `O=C(CS(=O)(=O)c1oc(-c2ccc(Cl)cc2)nc1S(=O)(=O)c1ccc(Cl)cc1)N1CCOCC1`, the growth is 28.2%.

Turning to `CN1CCN(c2ccc(Nc3nc(NCCCNC(=O)c4ccc(Cl)cc4)c4sccc4n3)cc2)CC1`, the growth is 91.6%.

In the case of `CN1CCN(c2ccc(Nc3nc(NCCNC(=O)c4ccc(C(F)(F)F)cc4)c4sccc4n3)cc2)CC1`, the growth is 38.5%.

Turning to `O=C(NCCCCC(c1ccc(F)cc1)c1ccc(F)cc1)NCCCc1cccnc1`, the growth is 12.9%.

As to `O=C(c1ccc(Cl)cc1)C1[C@H](c2ccc(Br)cc2)[C@@H](c2ccccc2)NC12C(=O)Nc1ccc(Br)cc12` (stereo not given in full), the growth was -85.6% (active).

Turning to `COc1ccc2[nH]c(O)c(N=NC(=O)COc3ccc(NC(=O)Nc4ccc(Cl)cc4)cc3)c2c1`, the growth was 102%.

For the molecule `CONC[C@]1(C)C=C2C(=O)[C@](C)(O)C3(CC3)C(C)=C2[C@H]1O`, the growth was -58.3% (active).

On to `COC[C@@H](CC(C)C)N=C1NC(=O)/C(=C/c2ccc3ncoc3c2)N1`, for which the growth was 20.3%.

Turning to `O=C(c1ccc(Cl)cc1)C1[C@H](c2ccccc2Br)[C@@H](c2ccccc2)NC12C(=O)Nc1ccccc12` (stereo not given in full), the growth was -70% (active).

As to `Cc1ccc(NCC(=O)Nn2c(COc3ccccc3)nc3ccccc3c2=O)cc1`, the growth was 72.6%.

With `CO[C@@H]1CSSC1Cn1nc(-c2ccc(Oc3ccccc3)cc2)c2c(N)ncnc21` (stereo not given in full), the growth is 57.5%.

Consider `COc1cc(Cn2c(C(F)(F)F)cc3c(Cl)ncnc32)ccn1`, for which the growth was 67.7%.

For the molecule `COc1ccc(/C(C)=N/N=C2C(=O)N(C)c3ccc(Br)cc32)cc1S(N)(=O)=O`, the growth is 68.2%.

As to `N#Cc1c(-c2ccc(F)cc2)nc(SCc2ccc(F)cc2)nc1N1CCOCC1`, the growth is 63.5%.

With `S=c1nc(-c2ccccc2)cc(-c2cc3ccccc3nc2Cl)[nH]1`, the growth was 49.1%.

Consider `C=C(C)[C@@H]1CC[C@]2(C(=O)OC)CC[C@]3(C)[C@H](CC[C@@H]4[C@@]5(C)CC[C@H](N)C(C)(C)[C@@H]5CC[C@]43C)[C@@H]12`, for which the growth was -83% (active).

As to `O=C(c1ccc(O)cc1)C1[C@H](c2ccccc2Br)[C@@H](c2ccccc2)NC12C(=O)Nc1ccc(Cl)cc12` (stereo not given in full), the growth is 11.2%.

In the case of `CC[C@@]1(O)C(=O)OCc2c1cc1n(c2=O)Cc2c-1nc1cc(F)c(C)c3c1c2[C@@H](N)CC3`, the growth was -12.2% (active).
